# Laboratory results published in PubChem BioAssay (NCATS).
# Calls of active or inactive are those of the source. Calls follow the shape of the dose curve; as a rule, active = well fitted activation curve with a large enough effect; inconclusive = small, poorly fitted or top-dose-only effect; inactive = flat fitted curve, though single readings scatter.
# Assay: Cellular Toxicity (caspase-3) SHSY5Y (AID 657)
# Conditions: SH-SY5Y caspase-3 activation, DMSO zero, 10 µM staurosporine = 100%; series mostly up to 91.7 µM; caspase-3 activation: at the top concentration
# Source text: NIH Chemical Genomics Center [NCGC]
# NIH Molecular Libraries Screening Centers Network [MLSCN]
# National Institutes of Environmental Health Sciences [NIEHS]
# National Toxicology Program [NTP]
# We have developed a 1536-well cell-based assay for quantitative high throughput screening (qHTS) against a number of cell lines to determine in vitro caspase 3/7 activity of small molecules. This particular assay uses the SH-SY5Y cell line which is derived from human neuroblastoma.
# NCGC Assay Protocol Summary:
# The Caspase-Glo 3/7 assay (Promega) is a homogeneous method to measure caspase-3 and caspase-7 activities in cultured cells. The quantitation of caspase 3/7 activity is based on the cleavage of a peptide-aminoluciferin substrate. After caspase cleaves the substrate the free aminoluciferin is liberated and serves as the substrate of luciferase, which generates the light. The luminescent signal is proportional to the amount of caspase 3/7 activity present.
# Using the Caspase-Glo 3/7 assay, the amount of caspase 3/7 activity was measured in the SH-SY5Y cell line with complete culture medium following compound treatment for 16 hours. The assay was performed in opaque white 1536-well plates. In the screen, staurosporine and doxorubicin were used as positive controls. Library compounds were measured for their ability to cause the activation of caspase 3/7 in the cell line, as reflected by an increase in luminescence signal, in a concentration-dependent manner. Data were normalized to the controls for basal activity (DMSO only) and 100% stimulation (10 uM staurosporine). AC50 values were determined from concentration-response data modeled with the standard Hill equation.
# qHTS protocol for caspase 3/7 assay in SH-SY5Y cells
# [Step] [Parameter] [Value] [Description]
# 1. Reagent; 5 uL; 1500 SH-SY5Y cells/well
# 2. Time; 5 hr; 37 °C incubation
# 4. Controls; 23 nL; doxorubicin 7 pM to 100 uM & staurosporine 1.4 pM to 20 uM
# 5. Time; 16 hr; 37 °C incubation
# 6. Reagent; 5 uL; Caspase-Glo 3/7 reagent
# 7. Time; 1 hr; Room Temperature
# 8. Detection; Luminescence; Viewlux plate reader
# Keywords: caspase 3/7, apoptosis, SH-SY5Y cell line, luminescence, NTPHTS, NTPHTS_NCGC, NIEHS, EPA, DSSTox, MLSMR, MLSCN, NIH Roadmap, qHTS, NCGC
row,SMILES,caspase-3 activation
1,FC(F)(F)C(Cl)Br (configuration not stated),-1.04% (inactive)
2,CCCCCC(N)=O,2.2% (inactive)
3,COc1ccc(O)cc1,-0.971% (inactive)
4,Cc1c(N(C)C)c(=O)n(-c2ccccc2)n1C,-0.791% (inactive)
5,C=CCNC(N)=S,0.579% (inactive)
6,CCN(CC)C(=O)c1cccc(C)c1,2.52% (inactive)
7,O=C(c1ccccc1)C(O)c1ccccc1 (configuration not stated),-0.885% (inactive)
8,CC(=O)OCC(COC(C)=O)OC(C)=O,1.54% (inactive)
9,Cc1cc(=O)[nH]c(=S)[nH]1,-0.577% (inactive)
10,Cc1cc(C)nc(NS(=O)(=O)c2ccc(N)cc2)n1,0.762% (inactive)
11,CC(=O)Nc1ccc(C(=O)O)cc1,0.188% (inactive)
12,CC(=O)Nc1ccccc1,2.33% (inactive)
13,O=C1c2cccc(O)c2C(=O)c2c(O)cccc21,1.39% (inactive)
14,CC(=O)Nc1cccc(O)c1,2.45% (inactive)
15,Nc1ccc(S(=O)(=O)c2ccc(N)cc2)cc1,1.25% (inactive)
16,O=C(O)CCCCC1CCSS1 (configuration not stated),-2.09% (inactive)
17,CC(=O)NS(=O)(=O)c1ccc(N)cc1,-0.412% (inactive)
18,CCCCCCCC(=O)OCC(COC(=O)CCCCCCC)OC(=O)CCCCCCC,-1.44% (inactive)
19,CCCC(O)C(CC)CO (configuration not stated),0.8% (inactive)
20,CCCCOC(=O)c1ccc(N)cc1,-0.191% (inactive)
21,O=C1C(c2[nH]c3ccccc3c2O)=Nc2ccccc21,22.7% (inactive)
22,CC1CC(OC(=O)c2ccccc2O)CC(C)(C)C1 (configuration not stated),4.46% (inactive)
